# Compound activity (PubChem)
# D1 antag = blocks dopamine activation of the human D1 receptor | HEK293 TREx D1 cells, calcium flux, dopamine EC80; active compounds read low | P21728 | activity change, negative = inhibition, % at 10 µM | 360,000 compounds, 3.2% hits; in the data active = activity change below about -30%; note: % is set by controls: 0 for no effect and ±100 for the full control effect
#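 Allosteric or orthosteric antagonism assessed as attenuation of the calcium response to EC80 dopamine, added 180 s after compound, in induced HEK293 Trex D1 cells loaded with no-wash calcium dye.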
# TRHR ag = activates the human TRH receptor; 360,000 compounds, 0.18% hits; TRHR cells, calcium flux fluo-8, FDSS agonist mode; AID 493084; activation, % at 2 µM; P34981; note: 0% is about no effect
# Target sequence (P34981 whole entry, looked up): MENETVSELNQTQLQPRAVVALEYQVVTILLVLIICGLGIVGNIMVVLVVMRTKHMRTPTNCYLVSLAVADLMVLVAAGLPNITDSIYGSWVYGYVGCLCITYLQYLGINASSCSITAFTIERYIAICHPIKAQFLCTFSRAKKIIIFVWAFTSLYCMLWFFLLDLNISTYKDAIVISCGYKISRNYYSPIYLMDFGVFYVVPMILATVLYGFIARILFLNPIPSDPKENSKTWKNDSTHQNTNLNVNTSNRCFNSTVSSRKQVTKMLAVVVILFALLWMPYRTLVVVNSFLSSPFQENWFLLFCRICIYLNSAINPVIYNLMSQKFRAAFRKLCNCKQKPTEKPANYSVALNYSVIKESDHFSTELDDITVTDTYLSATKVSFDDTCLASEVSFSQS
#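 TRHR-expressing cells loaded with fluo-8 calcium dye; 23 nL library compound pin-transferred, kinetic FDSS fluorescence (Ex 480/Em 530) recorded about 180 s for agonist-induced calcium release, before a 10 nM TRH EC20 addition for potentiator mode.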
# TRHR PAM = allosteric enhancers of human TRH receptor; enhancement, % at 2 µM; TRHR cells, fluo-8 calcium fluorescence, EC20 TRH enhancement; 360,000 compounds, 0.66% hits; P34981; in the data active = enhancement above about 30%; note: 0% is about no effect
#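 TRHR-expressing cells loaded with fluo-8 calcium dye were read kinetically (ex 480/em 530) during compound addition, then stimulated with an EC20 of TRH (10 nM final). Enhancement of the Gq-mediated intracellular calcium response was scored.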
# D1 potentiator = human D1 dopamine receptor positive modulation. P21728. HEK293 TREx D1 cells, calcium flux, dopamine EC20 potentiation. potentiation, % at 10 µM. 360,000 compounds, 0.036% hits; in the data active = potentiation above about 30%; note: 0% is about no effect
# D1 ag = activates the human D1 dopamine receptor | P21728 | HEK293 T-REx D1 cells, calcium flux, agonist mode | activation, % at 2 µM | 360,000 compounds, 1% hits; note: 0% is about no effect
#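 Agonism was scored from calcium flux recorded over 180 s (1 read/s) after pintool compound addition, following a 10-cycle baseline. Cells were inducible force-coupled HEK293 TREx D1, plated overnight at 30 C and loaded with no-wash calcium dye.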
# Active calls of the source: *; . = not tested or not shown; ! = not active in a repeat. Sampled rows, rich in hits. Any-hit rate of the full collection: about 4.7%. Cut-off read from the data, not from the text of the source, unless noted: active = activation above about 30%; inactive = the rest.
SMILES,D1 antag,TRHR ag,TRHR PAM,D1 potentiator,D1 ag
CCn1c(N2CCN(CC(=O)c3ccc(OC)cc3)CC2)nc2ccccc21,-50*,0,2,-3,-1
CCC(C)(C)C1CCc2[nH]nc(C(=O)NCCCNC(=O)OC(C)(C)C)c2C1 (configuration not stated),8,0,6,1,6
COC(=O)c1c(NC(=O)CS(=O)(=O)c2ccc(C)cc2)sc2c1CCCCC2,-18,-1,6,-5,5
O=S(=O)(c1ccc2c(c1)OCCO2)N1CCN(S(=O)(=O)c2cc(F)c(F)cc2F)CC1,-5,0,-1,2,3
COc1ccc(-c2cc(CCCC(=O)NCCc3ccc(OC)cc3OC)no2)cc1,-44*,3,-15,-8,21
Cc1ccc(CNc2ccc(-c3nc(-c4ccncc4)no3)cc2[N+](=O)[O-])cc1,-18,-1,-3,-2,19
O=C(CCC(=O)N(CC(=O)NC1CCCC1)C1CCCCC1)Nc1ccccn1,-46*,0,6,-7,8
COc1ccc(OCC(=O)N(Cc2sccc2C)C2CCS(=O)(=O)C2)cc1 (configuration not stated),-73*!,0,-1,-4,0
Cc1cccc(N2CCN(C(=O)CCn3c(=O)[nH]c4ccsc4c3=O)CC2C)c1 (configuration not stated),-13,-2,32*,-6,-4
Cc1ccc(C)c(NC(=O)c2nnn(Cc3ccccc3)c2N)c1,25,3,-1,4,17
COc1cc(OC)c(N(C)C(=O)Cn2ncc3c([nH]c4ccccc43)c2=O)cc1Cl,-1,1,1,2,-2
C/C(=N\N=C(N)N)c1cc(Cl)ccc1Cl,-45*,0,4,-13,11
COc1ccc(N2CCN(C(=O)C(=O)c3cn(CC(=O)N4CCCCCC4)c4ccccc34)CC2)cc1,-58*,0,-4,-6,1
O=C(c1ccco1)n1nc(-c2ccccc2)nc1SCc1ccccc1,-3,1,-10,5,1
COc1cccc(NS(=O)(=O)c2ccc3[nH]cc(C(=O)NC4CC4)c(=O)c3c2)c1,-6,0,2,-7,-1
CC(C)NC(=O)NC(=O)COC(=O)/C=C/c1ccc2c(c1)OCO2,-30*,0,9,-1,1
CCOC(=O)c1cnc2c(ccc3ccccc32)c1Nc1ccccc1O,-47*,0,1,-4,1
COc1ccc(-c2[nH]c(-c3ccc(Cl)cc3)nc2SCC(=O)Nc2nccs2)cc1,-32*,0,-8,-5,0
Nc1nnnn1/N=C/c1cc(Cl)cc(Cl)c1O,-4,25,3,2,126*
Cc1cccc(Cn2cc3c(=O)n(CC(=O)Nc4ccc(C)c(F)c4)nc-3c3cc(F)ccc32)c1,-16,0,-8,2,2
CC1(C)CC(=O)C=C(c2cccc(Br)c2)C1,.,0,11,0,-3
CN(C)CCCOc1nn(Cc2ccccc2)c2ccccc12,-31*,1,17,-8,18
CN(Cc1ccccc1)C1CCCN(C(=O)c2ccc(Cl)s2)C1 (configuration not stated),-31*,0,1,-9,2
CC(C)n1cc(CN2CCCC(CNS(=O)(=O)c3cccc4cccnc34)C2)cn1 (configuration not stated),-49*,1,4,-10,1
Cc1ccc2nc(CCc3nc4ccc(C)cc4o3)oc2c1,4,0,-1,-1,6
SMILES,D1 antag,TRHR ag,TRHR PAM,D1 potentiator,D1 ag
CCC(=O)N1c2ccccc2CC1C(=O)NCCc1ccccc1C (configuration not stated),7,0,-4,1,-2
Cc1cc(-c2nn3c(-c4ccccc4)nnc3s2)c2ccccc2n1,-33*,0,-2,-6,-1
Cc1cc2c(s1)c1cnn(Cc3ccccc3F)c(=O)c1n2Cc1ccccc1F,-3,1,-3,15,3
C/C(=N\N=C(N)N)c1cccc(Cl)c1,-47*,1,2,-10,5
Cc1ccc(-c2nc3cccnc3s2)cc1NC(=O)Cc1ccccc1,11,0,1,2,-1
Cc1ccc(-c2cn3c(n2)sc2cc(C(=O)NC4CCCCC4)ccc23)cc1,4,0,-9,-5,2
CCN(CC)CCOC(=O)c1ccc(NC(=O)CCCN2C(=O)S/C(=C/c3ccc(OC)cc3)C2=S)cc1,-65*,1,0,-9,3
CC(C)[C@H]1C(=O)Nc2ccccc2N1C(=O)N[C@@H](Cc1ccccc1)C(=O)N[C@H](Cc1ccccc1)C(=O)O,2,0,1,-1,1
CCOc1ccc(Sc2cc(C(=O)NC(C)c3ccccc3)c3ccccc3n2)cc1 (configuration not stated),-30*,1,-6,-3,-3
CCCn1c(=O)n(CC(=O)NCC2CCCO2)c(=O)c2c3c(sc21)COC(C)(C)C3 (configuration not stated),-9,0,3,0,1
N=c1n(CCO)c2ccccc2n1CCOc1ccc(F)cc1,-10,0,4,1,-1
N#Cc1c(N)nc(N2CCCC2)c(C#N)c1-c1ccc(Cl)cc1,-57*,-1,-9,-13,3
O=c1oc2ccccc2cc1-c1ccc(O)cc1O,-31*,0,6,-2,2
Cc1ccc(C)c(OCc2nnc(N)s2)c1,7,0,35*,-7,2
O=C(CN(Cc1ccc(F)cc1)C(=O)CNS(=O)(=O)c1ccccc1)NCC1CCCO1 (configuration not stated),-6,1,8,2,0
O=C(CCn1c(=O)sc2ccccc21)NCc1ccco1,-2,0,-8,-5,79*
COc1ccc(CCN2CCC(CNC(=O)c3cnn(-c4ccccc4)c3C3CCN(C(=O)OC(C)(C)C)CC3)CC2)cc1,-4,3,-1,-6,38*
Nc1c(C(=O)NCc2ccccc2)nnn1Cc1ccccc1,4,1,34*,.,9
O=C(Nc1nc2n(n1)C(c1ccc(F)cc1)C=C(c1ccc(Cl)cc1)N2)c1ccc([N+](=O)[O-])cc1 (configuration not stated),9,0,-3,-1,1
CN1C[C@@H]2C(c3ccccc3)C3(c4cccnc4)CC2(C3)[C@H]1c1ccccc1 (some centres not stated),-39*,0,4,-1,2
NS(=O)(=O)c1ccc(NC(=O)/C=C/c2ccc(S(=O)(=O)NCc3ccco3)cc2)cc1,-43*,1,-6,-5,5
COc1cc(C2C(C(=O)C(C)(C)C)=C(O)C(=O)N2Cc2ccccc2)ccc1O (configuration not stated),-11,1,-2,7,2
CCCSCCCNC(=O)Cn1cc2c(n1)CCC(C)C2 (configuration not stated),-2,-1,-1,-1,0
